A340 absorber – absorbance at 340 nm; compound absorbance at 340 nm, fold over control; fold change at 10 µM; 65,000 tested, under 10 active; AID 708;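 active means at 10 µM dose, initial 340 nm absorbance at least 2 fold that of control wells; inactive means change under 2 fold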;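 further: initial absorbance extrapolated from kinetic A340 decline of NADH oxidation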
Spn MK inh – inhibitors of Streptococcus pneumoniae mevalonate kinase. inhibition, % at 10 µM. purified MK, PK/LDH-coupled NADH absorbance 340 nm. 65,000 compounds, 0.48% hits;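 active means ranked among the strongest by inhibition in the single 10 µM screen, a fixed top-ranked set picked for dose follow-up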
PMK inhibit – S. pneumoniae PMK inhibition | 65,000 compounds, 0.49% hits | inhibition, % at 10 µM | purified PMK, PK/LDH-coupled NADH absorbance 340 nm;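 active means top-ranked compounds by inhibition in the single 10 µM screen, taking a fixed number of the strongest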;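 further: 0% = full reaction with DMSO carrier and 100% = background rate without enzyme reaction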
NADH enzymes – blocks coupling enzymes of NAD/NADH assays; coupled PK/LDH NADH assays, four targets; IC50, µM (top dose mostly 10 µM), without a hit: top-dose inhibition; 65,000 compounds, 0.02% hits;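 active means single-dose screening hits from any of four coupled enzyme assays that gave an IC50 when retested across doses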;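 further: the DPM-DC format reads NADH fluorescence rather than 340 nm absorbance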
Fluor 339 460 – intrinsic fluorescence of library compounds, ex339/em460 – biochemical, MLSMR library, data from DPM-DC assay, artefact control, profiling panel; fluorescence fold increase at 10 µM; compound autofluorescence, ex339/em460 nm, NADH buffer; stronger effect = higher value; 1 = no-compound wells, NADH background; 65,000 compounds, 5.5% hits;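 active means at 10 µM, mean starting fluorescence two-fold or more over control wells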;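 further: signal is the first read of a kinetic run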
Spn DPM-DC inh – inhibitors of Streptococcus pneumoniae diphosphomevalonate decarboxylase; 65,000 compounds, 0.49% hits; purified DPM-DC, PK/LDH coupled NADH fluorescence; AID 556; calls only at 10 µM;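 active means the 320 compounds with the highest percent inhibition in the single-dose primary screen, excluding strongly autofluorescent ones, cut at about 32% in these data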;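 further: kinetic rate of NADH fluorescence loss reporting ADP formed by the decarboxylase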
Numbers without * were called inactive; i = inactive; · = no result shown; + = active, no number. Most compounds without a hit are left out; they make up all but 6.3% or so of the library.

SMILES | A340 absorber | Spn MK inh | PMK inhibit | NADH enzymes | Fluor 339 460 | Spn DPM-DC inh
CCOC(=O)c1cc2c(=O)n3ccccc3nc2n(CCCOC)c1=NC(=O)C(C)(C)C | 1 | 13 | 0 | 6% | 2.4* | ·
CCOC(=O)CC(=O)CSc1nc2c(c(C)c1C#N)CCC2 | 1 | 0 | 16 | 9% | 2.7* | i
COC(=O)C(NC(=O)c1ccccc1)=C1C=C(C)OC(C)=C1 | 1.3 | 0 | 29* | 10% | 1.1 | i
Cc1cc(-c2nc3ncccc3o2)ccc1NC(=O)CC(C)C | 1.1 | 4 | 2 | 3% | 2.2* | ·
CSc1nnc2c3cc(C)ccc3n(Cc3ccccc3)c2n1 | 1 | 8 | 11 | 7% | 1.2 | i
CC1(C)CC(CC(=O)O)(c2ccccc2)CCO1 (configuration not stated) | 1.1 | 0 | 0 | 0% | 1.1 | i
Cc1ccc(C(=O)C(C)OC(=O)C2CC(=O)N(C3CCCCC3)C2)cc1 (configuration not stated) | 0.99 | 7 | 11 | 6% | 1.1 | i
COc1ccc(CCNC(=O)c2ccc(NS(=O)(=O)c3c(C)noc3C)cc2)cc1OC | 1 | 4 | 9 | 4% | 1.1 | i
CCN(CC)CCCNC(=O)c1cc2c(-c3ccc(Cl)cc3)nn(C)c2s1 | 1.1 | 2 | 1 | 2% | 2.1* | ·
CCCn1c(=N)c(C(=O)NCC2CCCO2)cc2c(=O)n3cccc(C)c3nc21 (configuration not stated) | 1 | 13 | 20 | 17% | 3.7* | ·
Nc1cc(N)nc(SCC(=O)NCC2CCCO2)n1 (configuration not stated) | 1 | 9 | 8 | 6% | 1.1 | i
CCOC(=O)c1c(COc2ccccc2)oc2ccc(O)cc12 | 1 | 4 | 0 | 1% | 1.1 | i
O=c1c2c(nc3c(-c4ccc(Cl)cc4)c[nH]n13)CCCC2 | 1 | 0 | 1 | 1% | 4.1* | ·
CCOC(=O)C1CCN(C(=O)Nc2ccc3nc(C)c(C)nc3c2)CC1 | 1 | 5 | 12 | 3% | 2.9* | ·
CCCC(=O)N1CCN(c2nc(CC(C)C)c3c(c2C#N)CCC3)CC1 | 1 | 9 | 1 | 5% | 2.2* | ·
CCc1c(C)c2cc(Cl)c(O)c(CN3CCCCC3)c2oc1=O | 1.1 | 0 | 8 | 4% | 2.3* | ·
CCN1CCN(c2cc(C)c3cc(NC(=O)c4ccc5c(c4)OCO5)ccc3n2)CC1 | 1.1 | 4 | 3 | 3% | 1.1 | i
CSc1ccc(/C=N/n2nnnc2N)cc1 | 1.2 | 12 | 7 | 10% | 5* | ·
CC(C)Cn1nc(NS(=O)(=O)c2ccccc2)c2cc3ccccc3nc21 | 1 | 2 | 0 | 1% | 1.2 | i
CCOC(=O)C1CCN(c2nc(-c3ccccc3)nc3c2oc2ccccc23)CC1 | 1 | 7 | 10 | 6% | 2.1* | i
CCOC(=O)c1c(NC(=O)OC)sc2c1CCC2 | 0.99 | 2 | 2 | 1% | 1.1 | i
CCn1nc(C(=O)N2CCN(Cc3ccc4c(c3)OCO4)CC2)c2ccccc2c1=O | 0.99 | 8 | 20 | 12% | 0.95 | i
CCOC(=O)C1CCN(c2c(N3CCN(Cc4ccccc4)CC3)c(=O)c2=O)CC1 | 1.1 | 6 | 6 | 4% | 1.1 | i
O=C(Nc1cnn(Cc2ccccc2)c1)c1cc2nc(-c3ccco3)cc(C(F)(F)F)n2n1 | 1.1 | 16 | 5 | 11% | 3.3* | ·
CCc1nc(SCC(=O)Nc2cccc(C(F)(F)F)c2)c2c(=O)n(C)c(=O)n(C)c2n1 | 1.1 | 7 | 0 | 2% | 1.2 | i
SMILES | A340 absorber | Spn MK inh | PMK inhibit | NADH enzymes | Fluor 339 460 | Spn DPM-DC inh
COC(=O)C1(C)Nc2ccccc2C(=O)N1c1ccccc1C (configuration not stated) | 1.1 | 4 | 0 | 2% | 2.1* | ·
CCC(=O)Nc1ccc(-c2nnc(-c3ccccc3)o2)cc1 | 1 | 4 | 9 | 7% | 2.4* | ·
CCC1Oc2ccccc2N(CC(=O)NCCCN2CCN(Cc3ccccc3)CC2)C1=O (configuration not stated) | 0.99 | 0 | 15 | 5% | 1 | i
CCC(C)NC(=O)c1cn(C)c(=O)c2cc(OC)c(OC)cc12 (configuration not stated) | 1.1 | 1 | 0 | 0% | 1.1 | i
O=C(CSc1ccccc1)Nc1ccncc1 | 1.1 | 0 | 4 | 1% | 1.1 | i
Cc1oc(-c2ccccc2)nc1CS(=O)CC(=O)N1CCc2ccccc2C1 (configuration not stated) | 1 | 5 | 3 | 5% | 1.1 | i
CCN(CC)C(=O)c1ccc(CS(=O)(=O)c2ccc(OC)cc2)o1 | 1 | 1 | 6 | 1% | 1 | i
CCOC(=O)N1CCN(S(=O)(=O)c2ccc3[nH]cc(C(=O)O)c(=O)c3c2)CC1 | 1.1 | 3 | 17 | 10% | 2.4* | i
C=CCn1c(-c2ccc(N)cc2)nc2ccccc21 | 1 | 2 | 0 | 1% | 2.1* | ·
Cc1cc2oc(=O)cc(COC(=O)c3cccc(N(C)C)c3)c2cc1C | 1.1 | 3 | 7 | 5% | 2.1* | ·
COc1cccc2[nH]c3c(N4CCN(Cc5ccc6c(c5)OCO6)CC4)ncnc3c12 | 1.1 | 14 | 4 | 9% | 3.9* | ·
COC(=O)c1[nH]c2ccccc2c1NC(=O)CN1CCN(Cc2ccc3c(c2)OCO3)CC1 | 1 | 13 | 6 | 9% | 1.6 | i
CCCC(C)NS(=O)(=O)c1ccccc1 (configuration not stated) | 1 | 13 | 14 | 9% | 1 | i
FC(F)(F)c1cc(-c2ccco2)nc(-n2nnc3ccccc32)n1 | 1 | 5 | 11 | 11% | 2.4* | +
CCOC(=O)c1sc(NC(=O)CCn2nnc3ccccc32)c(C(=O)OCC)c1C | 1 | 0 | 23 | 8% | 1.2 | i
CCOC(=O)CNC(=O)C1CCCN(c2ncccn2)C1 (configuration not stated) | 1 | 11 | 0 | 4% | 1.4 | i
Cn1c(-c2ccccc2)cc2c3no[n+]([O-])c3ccc21 | 1.1 | 7 | 9 | 7% | 1.1 | i
COC(=O)c1ccc(COc2cccc(OC)c2)o1 | 1 | 0 | 8 | 5% | 1.1 | i
CCOC(=O)c1c(NC(=O)c2cccs2)sc2c1CCN(C(=O)OCC)C2 | 1 | 0 | 10 | 2% | 2* | ·
COc1cccc(CNC(=O)Cn2cccc2)c1 | 0.98 | 6 | 7 | 4% | 1 | i
Cc1ccc(S(=O)(=O)Nc2nc3ccc(S(=O)(=O)N4CCCC4)cc3s2)cc1 | 1 | 3 | 4 | 3% | 1.2 | i
Cc1nc2c(-c3ccccc3)c(C)nn2c(C)c1CCC(=O)NCc1ccco1 | 0.99 | 8 | 8 | 4% | 1 | i
